In the library only some 3% were active in any assay of this set; here they are far more common.
MITF TRPM1 inh = inhibitors of MITF-driven TRPM1 promoter in melanoma cells. AID 488899. 330,000 tested, 0.83% active. inhibition, % at 12.5 µM. SK-MEL-5 TRPM1 promoter luciferase, 24 h;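 active = mean inhibition across replicates of 60% or more, whatever share of single replicates reaches that level; inconclusive = some that reach 60%, reason not given; inactive = mean inhibition across replicates below 60%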
HIF-2a block = HIF-2a inhibition; 786-0 RCC cells HIF-2a reporter, luciferase luminescence, overnight; inhibition, % at 18.8 µM; 360,000 tested, 0.72% active; AID 624352;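 active = inhibition of the luminescence signal of 40% or more relative to plate controls, in a single-dose primary screen at 18.75 µM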
CF NFkB inh = cystic fibrosis NF-kB activation inhibition. 360,000 tested, 0.86% active. inhibition, % at 5 µM. KKLEB NF-kB-GFP reporter, PAF-induced, GFP fluorescence overnight. AID 588850;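 active = at least 50% inhibition at 5 µM, scaled per plate between neutral and stimulator controls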;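 note: PAF is a Pseudomonas aeruginosa culture filtrate used as stimulus; plate controls were PAF-stimulated DMSO wells for no effect and unstimulated DMSO wells for full effect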
KKLEB tox = CF airway cell cytotoxicity counter-screen. KKLEB CF airway cells viability, ATPlite luminescence, overnight; active compounds read low; cells stimulated with P. aeruginosa culture filtrate. activity change (cytotoxicity), % at 5 µM. 360,000 tested, 0.36% active;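 active = corrected activity change at or below -50% at 5 µM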
ABHD5 PLIN5 PPI = inhibitors of human ABHD5-perilipin-5 interaction | Split G. princeps luciferase complementation, luminescence, 4 h | inhibition, % at 4 µM | 360,000 tested, 0.78% active;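 active = inhibition above the mean inhibition across every tested compound plus 3 SD, cut at about 22% in these data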;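 note: 0% = DMSO only wells and the 100% control is not disclosed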
Peg3 prom inh = reduces Peg3 promoter-driven luciferase expression in HeLa | HeLa PEG-Prom luciferase reporter, luminescence, overnight | inhibition, % at 20 µM | 360,000 tested, 1.7% active;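 active = inhibition of at least 50% at 20 µM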
* hit, by the source's call; u = inconclusive; x = no result given.

SMILES	MITF TRPM1 inh	HIF-2a block	CF NFkB inh	KKLEB tox	ABHD5 PLIN5 PPI	Peg3 prom inh
CC(=O)C1CCC2(O)C3CCC4=CC(=O)CCC4(C)C3CCC12C (stereo not given)	4	4	13	4	1	-5
CCn1nc(/C=C/c2ccccc2)nc2c(=O)n(C)c(=O)nc1-2	104*	-20	76*	-22	-38	94*
CC(=O)OC1C(O)C(C)OC(OC2C(OC(=O)C3CCC4C(C3)OC3(CC(OC(=O)/C=C/c5ccccc5)C(C)CO3)C43CO3)OC(C)C(O)C2OC(C)=O)C1O (stereo not given)	87*	65*	90*	-23	-3	93*
CC(NS(C)(=O)=O)c1nnc2n1-c1ccc(Br)cc1C(c1ccccc1Cl)=NC2 (stereo not given)	-3	17	-1	13	4	12
CC[n+]1c(/C=C/C=C/c2ccc(N(C)C)cc2)sc2ccccc21	71*	-19	-26	18	16	65*
COc1ccccc1NC(=O)c1cn(CCC#N)nc1-c1cccc(Cl)c1	-4	8	8	-10	4	26
COc1ccc(N2C(=O)/C(=C/c3ccc(N(C)C)o3)C(=O)NC2=S)cc1	-8	11	19	-13	23*	1
OC(Cn1c2ccccc2c2ccccc21)C[n+]1cccc2ccccc21 (stereo not given)	-21	14	11	-14	14	59*
COC(=O)C1=C(c2ccc(Cl)c(C(F)(F)F)c2)C[C@@H]2CC[C@H]1N2C(=O)NCCOc1ccccc1Cl	-1	5	47	-22	2	31
Cc1cccc(N=C2c3cc([N+](=O)[O-])ccc3-c3c2cc([N+](=O)[O-])cc3[N+](=O)[O-])c1	42	-14	30	-16	22*	86*
COc1cc2c(cc1OC)-c1c(OC)c(OC)cc3c1C(C2)N(C)CC3 (stereo not given)	-1	27	-111	-4	-9	11
Cc1cc(O)c2c(c1)C(=O)C13C(=C2O)C(=O)[C@H]2[C@@H](O)[C@@H]1[C@H]1[C@H](O)[C@@H]3C(=O)C3=C(O)c4c(O)cc(C)cc4C(=O)C312 (stereo not given in full)	35	-18	79*	-14	-5	19
CCOC(=O)c1cc2c(cn1)[C@@H](CCO)NC2	-6	-1	-26	13	-1	4
Nc1cc(C(=O)Nc2ccccc2F)ccc1N1CC2CC(C1)c1cccc(=O)n1C2 (stereo not given)	x	-35	-42	0	-6	-28
NC(Cc1ccc(F)cc1)c1csc(Nc2ccccn2)n1 (stereo not given)	x	-73	3	4	6	-44
O=C1CC2OCC=C3CN4CCC56c7ccccc7N1C5C2C3CC46O (stereo not given)	x	9	-2	-8	4	-4
COC(=O)C1=C(c2ccc(OCc3ccccc3)cc2)C[C@@H]2CC[C@H]1N2C(=O)NC1CCN(Cc2ccccc2)CC1	58	-8	24	-18	12	86*
Cc1ccc(/C=C2\C(=O)NC(=S)N(c3ccccc3F)C2=O)s1	x	95*	84*	-13	-3	108*
CC(C)COC(=O)c1ccccc1C(=O)OCC(C)C	3	-1	7	8	2	15
O=c1[nH]c(=O)n(-c2ccccc2)c(O)c1/C=C1/C(c2ccccc2)=Nc2ccccc21	-6	-62	60*	-19	14	-51
CC12CC[C@H]3[C@@H](CCC4(O)C[C@H](O)CCC34/C=N/NC(=O)c3ccccc3F)C1(O)CCC2C1=CC(=O)OC1 (stereo not given in full)	-15	-4	-12	19	3	28
COC(=O)[C@@]1(Sc2ccc(C)cc2)CC(=O)N(P(=O)(OC)OC)[C@@H]1c1ccccc1	x	-1	x	x	-6	x
Cc1ccc(S(=O)(=O)N2Cc3cc(-c4ccccc4)ccc3-n3nncc3C2)cc1	x	0	22	-9	-14	3
CN1C2CCC1C(C(=O)O)C(O)C2 (stereo not given)	2	0	4	0	8	-7
CC12CCC3C(CC=C4CC(O)CCC43C)C1C/C(=C\c1ccccc1F)C2=O (stereo not given)	-17	-15	40	-29	-1	51*
SMILES	MITF TRPM1 inh	HIF-2a block	CF NFkB inh	KKLEB tox	ABHD5 PLIN5 PPI	Peg3 prom inh
COc1ccc(CNCCc2c[nH]c3ccccc23)c(OC)c1C	-3	3	21	-14	7	109*
CC(C)n1c(O)c(C2c3cc(Cl)ccc3Oc3[nH]c(=O)n(C(C)C)c(=O)c32)c(=O)[nH]c1=O (stereo not given)	102*	94*	91*	1	37*	115*
CN1C2CCC1C(C(=O)O)C(OC(=O)c1ccccc1)C2 (stereo not given)	-1	15	-28	3	5	-3
CN1C(=O)C(=Cc2ccccc2OCc2ccccc2Cl)C(=O)N(C)C1=O	-7	-3	13	-9	21	-1
CN1C(=O)/C(=C/c2cccn2-c2ccc3ccccc3c2)C(=O)NC1=S	u	-1	41	5	7	92*
COc1cc(C(=O)Nc2ccc(Br)cc2C(=O)c2ccccc2Cl)cc(OC)c1OC	6	23	24	-50*	-1	-12
CCCc1nc2ccc(Br)cc2c(=O)n1-c1ccc([N+](=O)[O-])c(C(F)(F)F)c1	32	-7	43	-21	-10	55*
Clc1ccc(C[n+]2c(-c3ccccc3)cc(-c3ccccc3)cc2-c2ccccc2)cc1	92*	13	43	-32	20	88*
Cc1c(NP(=S)(C(C)(C)C)C(C)(C)C)c(=O)n(-c2ccccc2)n1C	-3	19	-14	14	-1	20
Oc1c(Cl)c(Cl)c(Cl)c(Cl)c1Cl	-2	-11	44	14	0	26
CC(=O)OC(C)(C)/C=C/C(=O)C(C)(O)C1C(O)CC2(C)C3CC=C4C(CC(O)C(=O)C4(C)C)C3(C)C(=O)CC12C (stereo not given)	88*	78*	89*	-83*	9	97*
CC1OC(OC2CC(O)C3(CO)C4C(O)CC5(C)C(C6=CC(=O)OC6)CCC5(O)C4CCC3(O)C2)C(O)C(O)C1O (stereo not given)	87*	84*	91*	-51*	4	110*
O=C1NC(=O)N(c2ccc3c(c2)OCO3)C(=O)/C1=C/c1ccc(N2CCCCC2)o1	-10	-3	4	-1	4	-3
CCn1nc(-c2cccs2)nc2c(=O)n(C)c(=O)nc1-2	100*	80*	98*	-89*	-11	118*
CCOc1ccc(-c2cc(C)[n+](CCO)c(-c3ccc(OCC)cc3)c2)cc1	63*	13	-2	-13	6	-2
O=C1NCN(c2ccccc2)C12CCN(C(CCc1ccccc1)c1nnnn1C1CCCC1)CC2 (stereo not given)	x	4	32	-15	-7	15
COc1cccc(CNCCc2ccc(F)cc2)c1	6	14	7	1	0	5
CCN1C(=O)CC(c2cccnc2)=Nc2ccccc21	-4	20	-5	3	-6	12
COC(=O)C1=Nc2ccccc2/C1=C\c1c(O)n(-c2ccc(OC)cc2)c(=O)[nH]c1=O	17	1	19	-7	38*	14
C#C[C@@]1(O)CCC2C3CCC4=C/C(=N/OCC(=O)NC(CCC(N)=O)C(=O)O)CC[C@]4(C)C3CC[C@@]21C (stereo not given in full)	1	17	2	0	6	-4
